# Source: PubChem BioAssay AID1851 (National Center for Advancing Translational Sciences (NCATS), 2009)
# Values joined by “and” are separate entries in the source; they are usually repeats but may differ in a detail not shown here. Identical values can stand only once. In all, about 16,000 compounds went through this assay and about 4,000 (25%) were called active. About 26% were inconclusive and are not listed. The call rests on the fitted dose curve; in most records, active means well fitted curve in the direction sought with a large enough effect; inconclusive means small, poorly fitted or top-dose-only effect, or effect the other way; inactive means no such curve, though single readings can be large or run the other way. Not all results are given here. Where a structure was tested more than once in an assay, its records may differ in their call.
# Target: Cytochrome P450 2C9 (Homo sapiens) (UniProt P11712)
# Assay: Cytochrome panel assay with activity outcomes
# Settings: recombinant CYP, pro-luciferin dealkylation, luminescence, p450-cyp2c9; series mostly up to 57.1 µM
# On the % scale 0 is the no-effect control and ±100 the full control effect.
# Sequence of Cytochrome P450 2C9 (Homo sapiens) (P11712 whole entry, looked up): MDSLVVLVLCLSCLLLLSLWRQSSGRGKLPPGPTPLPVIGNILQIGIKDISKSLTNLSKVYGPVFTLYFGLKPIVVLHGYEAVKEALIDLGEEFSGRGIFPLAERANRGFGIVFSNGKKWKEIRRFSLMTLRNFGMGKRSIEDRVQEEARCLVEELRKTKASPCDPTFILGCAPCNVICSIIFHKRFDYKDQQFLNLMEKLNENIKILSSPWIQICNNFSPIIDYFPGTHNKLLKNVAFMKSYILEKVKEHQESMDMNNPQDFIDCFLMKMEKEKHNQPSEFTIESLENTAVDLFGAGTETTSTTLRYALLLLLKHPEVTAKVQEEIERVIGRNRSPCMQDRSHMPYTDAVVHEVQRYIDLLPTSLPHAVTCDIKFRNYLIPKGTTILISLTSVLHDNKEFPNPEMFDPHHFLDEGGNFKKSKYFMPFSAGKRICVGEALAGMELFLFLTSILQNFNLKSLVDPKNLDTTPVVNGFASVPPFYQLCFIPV
SMILES,"activity, negative = inhibition",AC50
CCCc1cc2c(n1Cc1cccc(Cl)c1)C(C)C1CN(C(=O)c3ccccc3)C(C)(C(=O)OC)C21 (stereo unspecified),–,5.01 µM (active)
N=C(N)c1ccc(-c2ccc(-c3ccc(C(=N)N)cc3)o2)cc1,19.5% [at 11.4 µM] (inactive),–
O=P(O)(O)C(Cl)(Cl)P(=O)(O)O,inactive,–
CN1Cc2c(ccc3c2OCO3)[C@@H]2[C@@H](O)Cc3cc4c(cc3[C@@H]21)OCO4,5.43% [at 25.6 µM] (inactive),–
CCCCC/C=C\C/C=C\C/C=C\C/C=C\CCCC(=O)NCC(=O)O,inactive,–
O=C(O)[C@H]1[C@H](C(=O)O)[C@H]2CC[C@@H]1O2,inactive,–
N[C@@H](CCCCP(=O)(O)O)C(=O)O,inactive,–
CC[N+](CC)(CCNC(=O)C(=O)NCC[N+](CC)(CC)Cc1ccccc1Cl)Cc1ccccc1Cl,inactive,–
CC(C)C[C@H]1C(=O)N2CCC[C@@H]2[C@@]2(O)O[C@](NC(=O)[C@@H]3C=C4c5cccc6[nH]cc(c56)C[C@@H]4N(C)C3)(C(C)C)C(=O)N12,inactive,–
N[C@H](CCCP(=O)(O)O)C(=O)O,inactive,–
C[C@]12CC[C@@H]3C(=CCc4cc(O)ccc43)[C@@H]1CCC2=O,inactive,–
NC(N)=NCCC[C@H](N)C(=O)O,inactive,–
CN1CCN(c2ccc3ccccc3n2)CC1,inactive,–
CN(C)C=C1C(=O)N(C2CCCCC2)C(=O)N(C2CCCCC2)C1=O,–,2.24 µM (active)
O=C(Oc1ccccc1)N1CCC2(CCCN(Cc3ccccc3)C2)CC1,inactive,–
C[C@H]1[C@H](NC(=O)/C(=N/OC(C)(C)C(=O)O)c2csc(N)n2)C(=O)N1S(=O)(=O)O (stereo in doubt),14% [at 25.6 µM] (inactive),–
CSC([N-]/N=C/c1cccc(C)n1)=[S]=[Cu].CS[C@H]([S-])[N-]/N=C/c1cccc(C)n1,–,0.251 µM (active)
CO[C@@H](C)[C@](O)(C(=O)OCC1=CCN2CC[C@@H](O)[C@H]12)C(C)C,inactive,–
Cc1cc(C)c(-n2c(O)c(C=NCCN3CCOCC3)c(=O)[nH]c2=O)c(C)c1,inactive,–
O=C1C2CCN(CC2)C1(CO)CO,-2.93% [at 11.4 µM] (inactive),0.0631 µM (active)
CC(C)[N+](C)(CCC(C(N)=O)(c1ccccc1)c1ccccc1)C(C)C,inactive,–
CC(C)CCn1c(N)c(C(=O)NCc2cccs2)c2nc3ccccc3nc21,–,10 µM (active)

SMILES,"activity, negative = inhibition",AC50
O=C(O)C(=O)Cc1ccc2c(c1)OCO2,25.4% [at 11.4 µM] (inactive),–
COc1ccccc1N1CCNCC1,inactive,–
C/C=C(\C)C(=O)O[C@@H]1C(C)=C2[C@H]([C@@H]1OC(=O)CCCCCCC)[C@@](C)(OC(C)=O)C[C@@H](OC(=O)CCC)[C@@]1(O)[C@H]2OC(=O)[C@]1(C)O,–,31.6 µM (active)
NNC(=O)c1ccc(O)cc1,inactive,–
CCN1C[C@]2(C)CC[C@H](OC)[C@@]34[C@@H]2[C@H](OC(C)=O)[C@]2(OCO[C@@]25C[C@@H](OC)[C@@H]2C[C@@]3(O)[C@H]5[C@@H]2OC)[C@H]14,inactive,–
O=C(O)[C@H]1[O][Sb][O][C@@H](C(=O)O)C1O (stereo partly specified),14.9% [at 11.4 µM] (inactive),–
C=C1C/C(=C\C)C(=O)O[C@@H]2CCN3CC=C(COC(=O)[C@@]1(C)O)[C@H]23,inactive,–
C[C@@]12CCC(=O)C=C1C=C[C@H]1[C@H]3CC[C@](O)(CCC(=O)O)[C@]3(C)CC[C@@H]12,inactive,–
N#C/C(=C\c1ccc(O)c(O)c1)C(=O)NCCCNC(=O)/C(C#N)=C/c1ccc(O)c(O)c1,inactive,–
NCCc1c[nH]c2ccccc12,inactive,–
COC[C@H]1OC(=O)c2coc3c2[C@@]1(C)C1=C(C3=O)[C@H]2CCC(=O)[C@@]2(C)C[C@H]1OC(C)=O,inactive,–
COc1ccc2c3c1O[C@@H]1C(=O)CC[C@@]4(O)[C@@H](C2)N(CC2CC2)CC[C@]314,inactive,–
NCCc1ccc(O)cc1,inactive,–
C[C@]12CC[C@H](O)C[C@@H]1CC[C@H]1[C@H]2CC[C@]2(C)C(=O)CC[C@@H]12,inactive,–
COCC(=O)N1CCC2(CCCN(Cc3ccncc3)C2)CC1,–,5.01 µM (active)
CC(=O)[C@@H]1CC[C@H]2[C@H]3CC[C@H]4C[C@@H](O)CC[C@]4(C)[C@@H]3CC[C@]12C,–,2 µM (active)
O=C(O)C1=CCCN(CCOC(c2ccc(C(F)(F)F)cc2)c2ccc(C(F)(F)F)cc2)C1,–,2.51 µM (active)
O=S(=O)(O)/C(=C\c1ccccc1)c1ccccc1 (tested in a mixture with another compound),-14.8% [at 11.4 µM] (inactive),–
C[C@@H]1Cc2cc3c(cc2C(c2ccc(N)cc2)=NN1)OCO3,–,25.1 µM (active)
CC(C)n1cnc2c(C(=O)N[C@H]3CN4CCC3CC4)cc(Cl)cc21,–,0.398 µM (active)
NC(=O)c1cc(N2CC2)c([N+](=O)[O-])cc1[N+](=O)[O-],inactive,–
Cc1cc(OC(=O)CCCNC(=O)OC(C)(C)C)c2c3c(c(=O)oc2c1)CCC3,–,11.2 µM (active)

SMILES,"activity, negative = inhibition",AC50
C[N+]12CCC(CC1)[C@@H](OC(=O)C(O)(c1ccccc1)c1ccccc1)C2,-16.5% [at 25.6 µM] (inactive),–
NC(N)=NN=Cc1c(Cl)cccc1Cl,inactive,–
COC(=O)[C@@H]1c2cc3c(c(O)c2[C@@H](O)C[C@]1(C)O)C(=O)c1c(O)cc2c(c1C3=O)O[C@H]1O[C@@]2(C)[C@@H](O)[C@H](N(C)C)[C@H]1O,-12.9% [at 11.4 µM] (inactive),–
COCCCNC(=S)NC1CC2CCCC(C1)N2Cc1cccs1 (stereo unspecified),inactive,–
Cc1o[nH]c(=O)c1C[C@H](N)C(=O)O,–,inactive and 10 µM (active)
O=C1/C(=C\c2ccccc2)C[C@@]2(O)[C@H]3Cc4ccc(O)c5c4[C@@]2(CCN3CC2CC2)[C@@H]1O5,inactive,–
Oc1ccc2c3c1O[C@@H]1c4[nH]c5c(c4C[C@@]4(O)[C@@H](C2)N(CC2CC2)CC[C@]314)C[C@]1(O)[C@@H]2Cc3ccc(O)c4c3[C@@]1(CCN2CC1CC1)[C@H]5O4,inactive,–
CC(C)COc1ccc(C2(C#N)CC[N+](C)(C)CC2)cc1,inactive,–
COc1cc(C[C@H](C)N)c(OC)cc1I,inactive,–
CCOC(=O)C1=C(C)OC(N)=C(C#N)C12C(=O)N(C)c1ccccc12 (stereo unspecified),inactive,–
O=C(Oc1ccccc1)N1CCC2(CCN(Cc3ccccc3)CC2)CC1,inactive,–
CCC(=O)Nc1ccc(N2CCN(CC)CC2)c(Cl)c1,inactive,–
COC(=O)c1[nH]c2ccc(Br)cc2c1NC(=O)Oc1ccccc1,–,8.91 µM (active)
C[C@]12N[C@@H](Cc3ccccc31)c1ccccc12,inactive,–
CC[C@H](C(=O)[C@H](C)[C@H](O)[C@H](C)CCc1ccc(C)c(O)c1C(=O)O)[C@H]1O[C@](CC)([C@@H]2CC[C@@](O)(CC)[C@H](C)O2)C[C@H]1C,inactive,–
O=C(Oc1ccc([N+](=O)[O-])cc1)N1CCC(N2CCCCC2)CC1,inactive,–
CN1CC[C@@]23c4ccccc4N[C@H]1[C@]21CCN(C)[C@@H]3Nc2ccccc21,inactive,–
C[C@@]12CC[C@H]3[C@@H](CCC4=CC(=O)CC[C@]43C)[C@H]1CC[C@H]2C(=O)CO,inactive,–
O=NN(Cc1ccc(Cl)cc1)[C@@H](C(=O)O)c1ccccc1,-22.5% [at 11.4 µM] (inactive),–
O=C(CCCN1CCC2(CC1)C(=O)N(Cc1cccc(F)c1)CN2c1ccccc1)c1ccc(F)cc1,inactive,–
Cc1cc(Cc2cc(C)c(N)cc2N)c(N)cc1N,-2.47% [at 11.4 µM] (inactive),–
NCCCN1CCN(c2ccccc2)CC1,3.16% [at 11.4 µM] (inactive),–

SMILES,"activity, negative = inhibition",AC50
O=C1OC(=O)[C@@H]2[C@@H]1[C@@H]1CC[C@H]2O1,inactive,–
CC(C)(C)C(=O)CP(=O)(O)O,9.42% [at 11.4 µM] (inactive),–
CC(C)c1nccn1Cc1ccc(Cl)cc1Cl,-23.6% [at 11.4 µM] (inactive),–
COc1cc([C@@H](O)CN)ccc1O,inactive,–
Nc1ccc(CCN2CCN(c3cccc(C(F)(F)F)c3)CC2)cc1,inactive,–
CC(=O)O[C@H]1CC[C@@]2(C)[C@@H](CC[C@H]3[C@H]2CC(=O)[C@@]2(C)[C@@H]3C[C@H]3CC(C)=CC(=O)[C@H]32)C1,-10.2% [at 11.4 µM] (inactive),–
O=C(O)CS(=O)(=O)C(c1ccccc1)c1ccccc1,-12.7% [at 11.4 µM] (inactive),–
CC(C)NC(=O)N1CCC2(CC1)CCN(C(=O)Oc1ccccc1)CC2,inactive,–
C[N+]1(C)[C@@H]2CC[C@H]1CC(OC(=O)[C@@H](CO)c1ccccc1)C2 (stereo partly specified),inactive,–
O=C(Nc1ccccc1)N1CC[C@@]2(CCCN(C(=O)Oc3ccccc3)C2)C1,inactive,–
C/C(O)=C(/C#N)C(=O)Nc1cc(Br)ccc1Br,inactive,–
c1cc(CN2CC3(CCNCC3)C2)ccn1,inactive,–
Cc1ccc(N(C)C(=O)Oc2cccc3ccc(C)nc23)cc1,–,11.2 µM (active)
O=C(/C=C\c1ccc(Cl)cc1)N[C@@]12CCC(=O)[C@@H]3Oc4c(O)ccc5c4[C@@]31CCN(CC1CC1)[C@@H]2C5,–,15.8 µM (active)
c1cc(CCN2CCCCC2)ccn1,3.53% [at 11.4 µM] (inactive),–
COC(=O)C1=Nc2ccccc2/C1=C\c1c(O)n(-c2ccc(OC)cc2)c(=O)[nH]c1=O,–,1.26 µM (active)
CC[C@H]1CN2CC[C@@H]1C[C@H]2[C@@H](O)c1ccnc2ccc(OC)cc12,6.12% [at 25.6 µM] (inactive),–
CCCCn1c(O)c(C=NCCN2CCCCC2)c(=O)[nH]c1=O,inactive,–
COc1cc([C@H]2c3cc4c(cc3[C@@H](O)[C@@H]3COC(=O)[C@H]23)OCO4)cc(OC)c1OC,–,1.26 µM (active)
